Bioassay records from PubChem.
SW480 rerep = DNA re-replication induction in SW480 cells; Potency, µM (doses to about 46.1 µM), usual class: activators; AID 624297; 1.8% of 340,000 active; SW480 DNA re-replication, Hoechst DNA content imaging, 48 h; further: nearly all actives have a fitted effect of over 55% in size
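Per well, 250 cells were exposed to pinned compound for 48 hr. Nuclear DNA was visualised with Hoechst (40 min, 37 C) and total object intensity recorded by fluorescence scanning.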
ELG1 repair inh = blocks ELG1-dependent DNA repair in HEK293T cells | HEK293T ELG1-luciferase reporter, luminescence, 16 h; DNA damage induced by 5-fluorouridine | Potency, µM (top dose mostly 46.1 µM), hits mostly inhibitors | 2.3% of 330,000 active | AID 504467; further: nearly all actives have a fitted effect of over 55% in size
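DMSO vehicle served as the neutral condition. Each well held 2,000 cells given 5-fluorouridine plus compound; after 16 hr at 37 °C/5% CO2, ONE-Glo was added and luciferase measured 30 min later.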
KB-3-1 cytotox = KB-3-1 parental cell cytotoxicity. KB-3-1 viability, CellTiter-Glo ATP luminescence, 72 h. Potency, µM (series often up to 46.1 µM), usual class: cytotoxic. 1.4% of 400,000 active; further: nearly all actives have a fitted effect of over 60% in size
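Cytotoxicity measured as CellTiter-Glo luminescence after 72 h at 37 C. Compound titrations were pinned onto drug-naive KB-3-1 parental adenocarcinoma cells grown in DMEM with 10% FBS, and normalized data fitted to concentration-response curves.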
KB-V1 MDR tox = kills drug-selected multidrug resistant KB-V1 cells. KB-V1 MDR cells viability, CellTiter-Glo, 72 h. Potency, µM (titrated, usually from 46.1 µM), most hits filed as cytotoxic. AID 1347076. 3.4% of 400,000 active; further: nearly all actives have a fitted effect of over 60% in size
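Readout: CellTiter-Glo luminescence, 10 min after addition. Cells: KB-V1 MDR subline, 72 h at 37 degrees C with compound. Analysis: corrected, normalized data fitted to concentration-effect curves.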
MCF10A rerep = induces DNA re-replication in MCF 10a normal breast cells; Potency, µM (series often up to 46.1 µM), actives largely listed as activators; 2.9% of 350,000 active; MCF 10A DNA re-replication, Hoechst nuclear intensity, 48 h; further: nearly all actives have a fitted effect of over 50% in size
Large screens that a line does not name were inactive; ! = not confirmed by another sample. Most compounds without a hit are left out; they make up all but 8.1% or so of the library. The call rests on the fitted dose curve; in most records, active means well fitted curve in the direction sought with a large enough effect; inconclusive means small, poorly fitted or top-dose-only effect, or another doubt; inactive means no such curve, though single readings can be large; an effect the other way counts as inactive or inconclusive.

COc1cc(NC(=S)Nc2ccc(S(=O)(=O)N3CCOCC3)cc2)cc(OC)c1OC	none
Cc1nc2ccccc2n1CCc1nc2c3ccccc3nc(=S)n2[nH]1	none
CC(=O)N1CCN(CC(=O)Nc2ccc(C)c(S(=O)(=O)N(C)C)c2)CC1	MCF10A rerep inconclusive
CN(CC(=O)Nc1ccc(Cl)cc1)CC(=O)Nc1sc2c(c1C(N)=O)CCC2	none (no result: SW480 rerep, ELG1 repair inh, MCF10A rerep)
CCc1ccc(Nc2ccc3nonc3c2[N+](=O)[O-])cc1	none (no result: ELG1 repair inh)
O=C(/C=C/c1ccccc1)Nc1cccc(C(=O)N2CCCCC2)c1	none (no result: ELG1 repair inh)
CCOC(=O)CC(=O)CSc1nc2c(cc1C#N)CCC2	SW480 rerep inconclusive, MCF10A rerep 4.61µM
Cc1ccc(C(=O)C=Cc2cccc(C)c2)cc1	SW480 rerep inconclusive, MCF10A rerep 18.4µM (no result: ELG1 repair inh)
c1ccc2c(N3CCCCC3)nc(N3CCCC3)nc2c1	ELG1 repair inh inconclusive, KB-V1 MDR tox 16.4µM
CC1CCC2C(=O)N(c3cccc(OS(=O)(=O)c4ccccc4)c3)C(=O)C2C1 (stereo not drawn)	KB-V1 MDR tox inconclusive
O=C(Nc1nsc(-c2ccccc2)n1)c1ccc(F)cc1	ELG1 repair inh inconclusive
CC(OCC(O)CNCC1COc2ccccc2O1)c1ccc(Cl)cc1 (stereo not drawn)	KB-V1 MDR tox inconclusive, MCF10A rerep inconclusive
Cc1c(C(=O)OCC(=O)NCCN2C(=O)CSC2=O)oc2c1ccc1ccccc12	SW480 rerep inconclusive, ELG1 repair inh inconclusive, KB-V1 MDR tox 23µM, MCF10A rerep inconclusive
CCOCN(C(=O)Cn1cnc2cc(C)c(C)cc21)c1c(C)cccc1CC	KB-3-1 cytotox inconclusive, KB-V1 MDR tox 5.17µM (no result: SW480 rerep, ELG1 repair inh, MCF10A rerep)
COC(=O)c1[nH]c2ccccc2c1NC(=O)CN1CCC(C(N)=O)(N2CCCCC2)CC1	ELG1 repair inh 6.5µM
CCOc1nc(Nc2ccc(F)cc2)nc(N2CCN(c3ccc(OC)cc3)CC2)n1	ELG1 repair inh inconclusive
CCN(CC)S(=O)(=O)c1ccc(N2CCCC2)c(NC(=O)c2c(-c3ccccc3)noc2C)c1	ELG1 repair inh inconclusive
Cc1ccc(NC(=O)C2CCCN(S(=O)(=O)c3c(C)noc3/C=C/N(C)C)C2)c(C)c1 (stereo not drawn)	MCF10A rerep inconclusive
CC(=O)c1ccc(OCCCC(=O)NC2CCCc3ccccc32)cc1 (stereo not drawn)	KB-V1 MDR tox 16.4µM
c1csc(C2C3=C(Nc4ncnn42)c2ccccc2OC3)c1 (stereo not drawn)	MCF10A rerep inconclusive
CCOc1ccccc1C1C(C#N)=C(N)Oc2cc(C)n(Cc3ccccn3)c(=O)c21 (stereo not drawn)	none
Cc1cccc(NC(=O)CC2C(=O)NC3CCCCC3N2C(=O)c2ccccc2Cl)c1 (stereo not drawn)	none
COC(=O)CNC(c1ccccc1)c1cc(Br)ccc1NC(=O)OCc1ccccc1 (stereo not drawn)	KB-V1 MDR tox inconclusive
COc1cc2c3c(c1)C(C)=CC(C)(C)N3C(=O)C2=O	SW480 rerep 10µM, MCF10A rerep inconclusive
CCN1CCN(Cc2ccc(NC(=O)c3ccc(C)c(NC(=O)C(=O)c4c[nH]c5ccccc45)c3)cc2C(F)(F)F)CC1	SW480 rerep inconclusive, ELG1 repair inh inconclusive, KB-3-1 cytotox inconclusive, KB-V1 MDR tox inconclusive, MCF10A rerep 23.1µM
Cn1c(=O)c2c(nc(NCCCO)n2C/C=C/c2ccccc2)n(C)c1=O	ELG1 repair inh 12µM, KB-V1 MDR tox inconclusive
CN1CCCN(S(=O)(=O)c2cccc(C(F)(F)F)c2)c2nc3ccccc3nc21	SW480 rerep inconclusive, MCF10A rerep 21µM
O=C(COC(=O)c1cccc2c1C(=O)c1ccccc1C2=O)NC1CCCCC1	ELG1 repair inh inconclusive, KB-V1 MDR tox 21µM
O=C(COc1ccccc1)Nc1cccc(-c2nc3cc4ccccc4cc3[nH]2)c1	SW480 rerep inconclusive, ELG1 repair inh inconclusive, KB-3-1 cytotox inconclusive, KB-V1 MDR tox 9.2µM, MCF10A rerep 15µM
Cn1c(O)c(N=NC(=O)c2ccco2)c2ccccc21	ELG1 repair inh inconclusive, MCF10A rerep inconclusive
CC(C)c1ccc(C(O)P(=O)(OC2CCCCC2)OC2CCCCC2)cc1 (stereo not drawn)	SW480 rerep inconclusive, KB-3-1 cytotox inconclusive, KB-V1 MDR tox inconclusive, MCF10A rerep 20.6µM
COc1cccc(Nc2nc3cc(C)ccc3nc2NS(=O)(=O)c2ccc(Cl)cc2)c1	KB-3-1 cytotox inconclusive, KB-V1 MDR tox 15µM (no result: SW480 rerep, ELG1 repair inh, MCF10A rerep)
COC(=O)c1ccccc1NC(=O)c1cc2nc(C3CC3)cc(C(F)(F)F)n2n1	SW480 rerep inconclusive, KB-V1 MDR tox inconclusive
Cc1ccccc1CSCC(=O)c1c(N)n(C)c(=O)n(C)c1=O	none
CN(C)CCN[C@H]1CCC2C3CC=C4C[C@@H](O)CC[C@]4(C)C3CC[C@@]21C (stereo partly drawn)	SW480 rerep inconclusive, MCF10A rerep 20.6µM
N#Cc1cc2cc3c(cc2nc1NCCNC(=S)NCCCN1CCOCC1)OCO3	SW480 rerep inconclusive, MCF10A rerep 21µM
O=C(Nc1ccccn1)c1ccc2c(c1)S(=O)(=O)c1ccccc1C2=O	ELG1 repair inh inconclusive
Cc1c(C(=O)NCc2ccc(C(C)C)cc2)sc(=O)n1Cc1cccc(F)c1	none (no result: SW480 rerep, ELG1 repair inh, MCF10A rerep)
CN(c1ccccc1)c1ccc(/C=C/[N+](=O)[O-])cc1	SW480 rerep 21µM, ELG1 repair inh inconclusive, KB-3-1 cytotox inconclusive, MCF10A rerep 7.3µM
O=C1C=C(c2ccc(-c3ccccc3)cc2)C[C@@H](c2ccc3c(c2)OCO3)C1	KB-V1 MDR tox inconclusive
CCCCn1c(=O)[nH]c(=O)c2c1nc(Cn1ncc(Cl)c(Cl)c1=O)n2CCC	SW480 rerep inconclusive, ELG1 repair inh 23.1µM, KB-3-1 cytotox 2.91µM, MCF10A rerep inconclusive
CC(C)CC(=O)NC(=S)Nc1cc(C(F)(F)F)ccc1N1CCOCC1	SW480 rerep inconclusive, KB-V1 MDR tox 18.4µM
Cc1cccc(C)c1NC(=O)CSc1nc(-c2ccco2)cc(C(F)(F)F)n1	SW480 rerep 21µM
COc1ccc(C(C(=O)NC2CCCC2)N(Cc2ccccc2)C(=O)c2snc(C(N)=O)c2N)cc1OC (stereo not drawn)	ELG1 repair inh inconclusive
O/N=C/c1ccc(OCc2ccccc2)c(Cl)c1	ELG1 repair inh inconclusive, KB-3-1 cytotox inconclusive, KB-V1 MDR tox inconclusive
O=C(Nc1cc(SCCO)cc([N+](=O)[O-])c1)c1ccc(Br)o1	ELG1 repair inh inconclusive, KB-3-1 cytotox inconclusive, KB-V1 MDR tox 20.6µM
